Data taken from PubChem BioAssay AID1159580 (chemical genetic matrix, 2015).
Where “and” joins values, the source holds several entries; their conditions need not be identical. Identical values can stand only once. In all, about 5,500 compounds went through this assay and about 2,000 (36%) were called active. Roughly 18% stayed inconclusive and do not appear here. No stated cut-off is given here; in the data, active means normalized growth mostly below about 0.91 (no sharp cut-off); inconclusive means no clear call, values can overlap the other calls; inactive means mostly above about 0.92. The list shows a part of the results.

Assay: chemical genetic growth profiling, strain panel (AID 1159580);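 further: tested at 20 µM; growth read once vehicle control cultures reached saturation at 30 °C; 1 = growth at the plate median or of vehicle wells; lower values mean less growth of the strain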
Details: S. cerevisiae deletion strains, growth OD

Measured: normalized growth

Cc1c(N(C)CS(=O)(=O)O)c(=O)n(-c2ccccc2)n1C
inactive: locus YAL021C, strain ccr4, hits give low values 1.01 | locus YAL026C, strain drs2, hits give low values 1.01 | locus YAL030W, strain snc1, hits give low values 1.01 | locus YBL061C, strain skt5, hits give low values 1.01 | locus YBR009C, strain hhf1, hits give low values 1 | locus YBR021W, strain FUR4, hits give low values 0.991 | locus YBR023C, strain chs3, hits give low values 1.01 | locus YBR171W, strain sec66, hits give low values 1.02 | locus YBR229C, strain ROT2, hits give low values 0.989 | locus YBR231C, strain swc5, hits give low values 1.02 | locus YBR279W, strain paf1, hits give low values 1.04 | locus YCL011C, strain gbp2, hits give low values 1.01 | locus YCL016C, strain dcc1, hits give low values 1.01 | locus YCL029C, strain bik1, hits give low values 0.992 | locus YCL061C, strain MRC1, hits give low values 1.01 | locus YCL069W, strain vba3, hits give low values 1.01 | locus YCR088W, strain abp1, hits give low values 1.01 | locus YDL005C, strain med2, hits give low values 1.01 | locus YDL035C, strain GPR1, hits give low values 1 | locus YDL040C, strain nat1, hits give low values 1.01 | locus YDL074C, strain BRE1, hits give low values 1.06 | locus YDL101C, strain DUN1, hits give low values 1 | locus YDL134C, strain PPH21, hits give low values 0.979 | locus YDL185W, strain tfp1, hits give low values 0.992 | locus YDL192W, strain arf1, hits give low values 0.982 | locus YDR001C, strain nth1, hits give low values 1.01 | locus YDR069C, strain doa4, hits give low values 1.01 | locus YDR101C, strain arx1, hits give low values 1.03 | locus YDR137W, strain rgp1, hits give low values 1.01 | locus YDR159W, strain sac3, hits give low values 1 | locus YDR162C, strain NBP2, hits give low values 0.987 | locus YDR195W, strain ref2 1.01 | locus YDR297W, strain sur2, hits give low values 1.01 | locus YDR318W, strain mcm21, hits give low values 0.976 | locus YDR334W, strain swr1, hits give low values 1.01 | locus YDR335W, strain msn5, hits give low values 1.01 | locus YDR388W, hits give low values 0.982 | locus YDR392W, strain spt3, hits give low values 1.01 | locus YDR502C, strain sam2, hits give low values 1 | locus YEL003W, strain gim4, hits give low values 1.01 | locus YEL037C, strain rad23, hits give low values 1.01 | locus YEL061C, strain CIN8 (second series), hits give low values 1.02 | locus YEL061C, strain CIN8, hits give low values 0.999 | locus YER015W, strain faa2, hits give low values 1.01 | locus YER016W, strain bim1, hits give low values 1.01 | locus YER110C, hits give low values 0.994 | locus YER111C, strain swi4, hits give low values 1.01 | locus YER155C, strain BEM2 (second series), hits give low values 1.02 | locus YER155C, strain BEM2, hits give low values 0.992 | locus YER167W, strain BCK2, hits give low values 0.979 | locus YFR010W, strain ubp6, hits give low values 1.02 | locus YGL078C, strain dbp3, hits give low values 0.985 | locus YGL086W, strain mad1, hits give low values 0.995 | locus YGL167C, strain pmr1, hits give low values 1.01 | locus YGL173C, strain kem1, hits give low values 1.02 | locus YGL227W, strain vid30, hits give low values 1.01 | locus YGL240W, strain doc1, hits give low values 1.03 | locus YGL248W, strain PDE1, hits give low values 0.991 | locus YGL253W, strain hxk2, hits give low values 1.01 | locus YGR135W, strain pre9, hits give low values 0.96 | locus YGR252W, strain gcn5, hits give low values 0.968 | locus YHR013C, strain ard1, hits give low values 0.999 | locus YHR027C, strain rpn1, hits give low values 1.01 | locus YHR030C, strain SLT2, hits give low values 0.984 and 1 | locus YHR079C, strain IRE1 (second series), hits give low values 0.986 | locus YHR079C, strain IRE1, hits give low values 0.98 | locus YHR094C, strain hxt1, hits give low values 0.985 | locus YHR129C, strain ARP1, hits give low values 0.988 | locus YHR142W, strain chs7, hits give low values 1.02 | locus YHR200W, strain rpn10, hits give low values 0.981 | locus YIL066C, strain RNR3, hits give low values 0.998 | locus YIL073C, strain SPO22, hits give low values 0.997 | locus YIL125W, strain kgd1, hits give low values 0.993 | locus YIR030C, strain dcg1, hits give low values 0.982 | locus YJL092W, strain hpr5, hits give low values 1.01 | locus YJL095W, strain BCK1 (second series), hits give low values 1.02 | locus YJL095W, strain BCK1, hits give low values 1 and 0.996 | locus YJL115W, strain asf1, hits give low values 1 | locus YJL129C, strain trk1, hits give low values 1.01 | locus YJL134W, strain LCB3, hits give low values 0.986 | locus YJL154C, strain vps35, hits give low values 1.01 | locus YJL164C, strain tpk1, hits give low values 1.01 | locus YJL166W, strain qcr8, hits give low values 1.02 | locus YJL168C, strain set2, hits give low values 0.989 | locus YJL187C, strain SWE1 (second series), hits give low values 0.997 | locus YJL187C, strain SWE1, hits give low values 1.01 | locus YJR043C, strain POL32, hits give low values 1 | locus YJR066W, strain TOR1, hits give low values 0.946
